A selection: hits, their analogues and other compounds. The true share with any hit is near 2.8%.
PolyA inhibitor: polyadenylation inhibitors in yeast reporter cells, primary screen, luminescence, S. cerevisiae. S. cerevisiae SKY197-pL101 polyadenylation reporter, beta-gal luminescence; efflux-impaired pdr1/pdr3 knockout yeast; score 100 = 6 SD above DMSO. activity score, % at 12 µM. 300,000 tested, 0.02% active;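 active = lowest replicate activity score at least 50, where 100 means six control SD above control mean; inconclusive = lowest score under 50 but half or more replicates reach 50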;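 note: yeast exposed to compound for 9 h at 30 °C; higher score means more reporter readthrough which indicates perturbed polyadenylation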
Platelet DG rel: inhibitors of platelet dense granule secretion, primary screen, cell-based, MLPCN, human platelets; 300,000 tested, 0.22% active; human platelet-rich plasma, SFLLRN dense granule ATP release, luminescence; AID 1663, 2009; inhibition, %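 (compounds screened at 7.5 µM in platelet-rich plasma)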;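 active = mean replicate score, as percent of positive control, at or above 50; inconclusive = mean below 50 but at least one replicate at or above 50; inactive = mean and every replicate below 50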
HIF activator: HIF pathway transcriptional activators, primary screen, cell-based, U2OS HRE-luciferase, luminescence | 300,000 tested, 0.32% active | activation, % at 7.5 µM (by protocol) | AID 1910, 2009 | U2OS HRE-luciferase reporter; normalized: DMSO 0%, desferrioxamine 100%;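 active = mean activation of at least 10% of the iron chelator positive control signal, with at least half of replicates also reaching 10%; inconclusive = mean and replicate majority disagree about reaching 10%; inactive = mean and most replicates under 10%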
AHR act: AHR activators, primary screen, cell-based, luminescence, luciferase reporter, human; AHR-responsive luciferase reporter cells; activation, % at 5 µM; 320,000 tested, 2.5% active; AID 2796, 2010; in the data active = activation above about 47%
Target sequence (P35869 whole entry, looked up): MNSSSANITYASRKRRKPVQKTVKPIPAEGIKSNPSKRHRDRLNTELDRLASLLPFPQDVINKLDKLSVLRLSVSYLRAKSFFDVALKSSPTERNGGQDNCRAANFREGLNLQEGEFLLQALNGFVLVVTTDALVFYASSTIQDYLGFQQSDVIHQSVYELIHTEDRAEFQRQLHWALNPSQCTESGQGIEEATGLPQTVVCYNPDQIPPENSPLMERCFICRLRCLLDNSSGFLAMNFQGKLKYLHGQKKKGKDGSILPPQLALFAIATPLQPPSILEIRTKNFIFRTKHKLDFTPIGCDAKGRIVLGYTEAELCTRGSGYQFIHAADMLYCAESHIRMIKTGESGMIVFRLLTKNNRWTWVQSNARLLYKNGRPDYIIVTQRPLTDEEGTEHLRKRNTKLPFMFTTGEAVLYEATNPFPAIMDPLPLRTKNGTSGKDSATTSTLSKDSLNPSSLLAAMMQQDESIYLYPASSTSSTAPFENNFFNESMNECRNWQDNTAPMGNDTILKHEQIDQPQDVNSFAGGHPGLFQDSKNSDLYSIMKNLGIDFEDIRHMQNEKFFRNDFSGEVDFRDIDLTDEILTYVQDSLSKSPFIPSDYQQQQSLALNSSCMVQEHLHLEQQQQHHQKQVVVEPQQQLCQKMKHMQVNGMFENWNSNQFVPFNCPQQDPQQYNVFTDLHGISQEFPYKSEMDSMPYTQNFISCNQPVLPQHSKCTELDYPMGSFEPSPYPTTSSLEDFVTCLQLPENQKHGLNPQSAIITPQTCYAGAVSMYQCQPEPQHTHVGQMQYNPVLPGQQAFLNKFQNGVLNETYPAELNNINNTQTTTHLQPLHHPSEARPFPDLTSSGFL
p-CIP stab down: p/CIP-EGFP fusion destabilizers, primary screen, fluorescence, F442A cells; Q05BA5; 16 h; decrease of EGFP signal, % at 10 µM; 290,000 tested, 0.01% active; AID 1984, 2009;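 active = EGFP signal decrease of at least 30% at 10 µM or well 3 SD below plate mean, unless failing retest; inactive = the rest, including hits failing retest or dose response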
AHR act cf: AHR activators, confirmation, cell-based, luminescence, luciferase reporter, human. human cells, AHR-responsive luciferase reporter. activation, % at 9 µM. 2,300 tested, 87% active. shares compounds with AHR act; in the data active = activation above about 49%;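 note: HepG2 hepatoma cells carrying a DRE-driven firefly luciferase reporter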
PXR counter: human PXR activators, counter-screen for AHR activator project, cell-based, luciferase luminescence; shares compounds with AHR act; 2,300 tested, 88% active; cell-based PXR reporter; activation, % at 11.6 µM; in the data active = activation above about 11%;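 note: human hepatoma DPX-2 cells expressing full-length human PXR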
A number is an active result; 0 = inactive; ? = inconclusive; - = not tested or not shown.

SMILES | PolyA inhibitor | Platelet DG rel | HIF activator | AHR act | p-CIP stab down | AHR act cf | PXR counter
COc1ccc(/C=N/n2c(-c3n[nH]c4c3CCC4)n[nH]c2=S)c(OC)c1OC | 0 | 0 | 0 | 0 | 0 | - | -
Cc1ccccc1C(=O)N(Cc1cccs1)C1CCS(=O)(=O)C1 (stereo unspecified) | 0 | 0 | 0 | 0 | 0 | - | -
Cc1ccccc1/C=C\c1nc2ccccc2c(=O)[nH]1 | 0 | 0 | 0 | 0 | 0 | - | -
Fc1ccccc1-c1nc(-c2ccccc2)no1 | 0 | 0 | 0 | 92.7 | 0 | 125.9 | 12.8
CC(=O)c1c(C)[nH]c(C(=O)Nc2ccc(Cl)cc2F)c1C | 0 | 0 | 0 | 0 | 0 | - | -
Cc1[nH]nc2c1C(c1ccoc1)C(C#N)=C(N)O2 (stereo unspecified) | 0 | 0 | 0 | 0 | - | - | -
CN(CCC#N)C(=S)Nc1ccc(Oc2ccccc2)cc1 | 0 | 0 | 0 | 0 | 0 | - | -
CN1/C(=C/C(=O)C2CCC2)Sc2ccccc21 | 0 | 0 | 0 | 138.0 | 0 | 137.6 | 22.6
CCOC(=O)C1(Cc2ccccc2C(F)(F)F)CCN(C2CCN(C(C)=O)CC2)CC1 | 0 | 0 | 0 | 0 | 0 | - | -
CCOc1ccc(Nc2nc(-c3sc(N)nc3C)cs2)cc1 | 0 | 0 | 0 | 114.3 | 0 | 112.3 | 16.6
CCCNc1nc(Cl)nc(Nc2ccc(Cl)cc2)n1 | 0 | 0 | 0 | 127 | 0 | 91 | -
O=C1c2cc(F)ccc2-n2c1nc1ccccc1c2=O | 0 | 0 | 0 | 100 | 0 | 0 | 0
O=C(N/N=C/c1c(O)ccc2ccccc12)c1ccc[n+](CCO)c1 | 0 | 0 | 0 | 0 | 0 | - | -
O=C(Nc1ccc(Cl)cc1)Nc1cccnc1 | 0 | 0 | 0 | 0 | 0 | - | -
COC(=O)/C=c1/sc2nc3ccccc3n2c1=O | 0 | 0 | - | 0 | 0 | - | -
COc1cccc(N2CCN(c3ccc4nnc(CCC(=O)Nc5ccccn5)n4n3)CC2)c1 | 0 | 0 | 0 | 0 | 0 | - | -
c1csc(C2Nc3ccccc3-c3nc4ccccc4n32)c1 (stereo unspecified) | 0 | 0 | 0 | 133 | 0 | 0 | 112
CCCn1c(-c2cccs2)nc2nc3ccccc3nc21 | 0 | 0 | 0 | 100 | 0 | 147 | 37
COc1ccc(N=Cc2c(O)[nH]c3ccccc23)cc1 | 0 | 0 | 0 | 128.9 | 0 | 66.5 | 17.5
COc1ccc(N(CCCN2C(=O)c3cccc4cccc(c34)C2=O)C(=O)c2cccc(OC)c2)cc1 | 0 | 0 | 0 | 88 | 0 | 99 | 119
C#CCn1cc(/C=N/NC(=O)COc2cccc3cccnc23)c2ccccc21 | 0 | 0 | 0 | 103.4 | 0 | 62.6 | -
COCC(=O)/C=C1\Sc2ccccc2N1C | 0 | 0 | 0 | 0 | 0 | - | -
COc1ccc(N2CC(C(=O)NCc3n[nH]c(=O)c4ccccc34)CC2=O)cc1 (stereo unspecified) | 0 | 0 | 0 | - | - | - | -
O=C(Nc1ccccc1C(=O)NCCCN1CCOCC1)c1ccc(Cl)cc1 | 0 | 0 | 0 | 0 | 0 | - | -
COc1ccc(-n2nc3cc(N)c(Br)cc3n2)cc1 | 0 | 0 | 0 | 98 | 0 | 124 | 30
COc1ccc2c(C)nc(Nc3nc(C)cc(C)n3)nc2c1 | 0 | 0 | 0 | 109 | 0 | 101 | 21
CN1/C(=C/C(=O)c2cccs2)Sc2ccccc21 | 0 | 0 | 0 | 86.3 | 0 | 115.2 | 22.9
O=C(Nc1ccsc1C(=O)O)c1ccccc1 | 0 | 0 | 0 | 0 | 0 | - | -
COc1cccc(N/C=C/C(=O)c2ccc(Br)cc2)c1 | 0 | - | 0 | 0 | - | - | -
Cc1ccc(C(=O)NCCNc2nc3cc(C)c(C)cc3cc2C)cc1 | 0 | 0 | 0 | 82 | 0 | 77 | 28
